PubChem BioAssay AID1259421 (Broad Institute, 2018)
Several values for one entry are separate records, joined by “and”; a condition that tells them apart may be missing. Equal entries are not always repeated. In all, about 6,400 compounds went through this assay and about 610 (9.5%) were called active. No stated cut-off is given here; in the data, active means activity change below about -70%; inconclusive means no clear call, values can overlap the other calls; inactive means above that. This excerpt belongs to a sample that is enriched for actives. Some structures have more than one record in an assay (separate samples or runs), and their calls can disagree.

assay: Toxoplasma gondii ME49Luc growth in HeLa cells, luciferase, no IFN-y, primary screen (AID 1259421); settings: T. gondii ME49Luc in HeLa, 72 h, stronger effect = lower value, concentration not given here

SMILES | activity change, negative = inhibition
CCCCOC(=O)c1ccccc1C(=O)OCCCC | 3.08% (inactive) and -9.32% (inactive)
Clc1ccc(C2=CCCC3CCC2N3)cn1 (configuration not stated) | 12.4% (inactive) and -82.3% (active)
c1cncc(C2CCCCN2)c1 (configuration not stated) | 9.05% (inactive) and -25.4% (inactive)
CC(C)C[C@H](NC(=O)[C@H](Cc1ccccc1)NC(=O)CNC(=O)[C@H](C)NC(=O)[C@@H](N)Cc1ccc(O)cc1)C(=O)O | 15.2% (inactive)
CC1(C)C2CC(=O)[C@]3(C)C(CC[C@@]4(C)[C@H](c5ccoc5)OC(=O)C5OC543)[C@@]2(C)[C@@H](O)C[C@H]1O (some centres not stated) | 1.93% (inactive)
CNCC/C=C/c1cccnc1 | 9.5% (inactive)
CN1C2CCC1CC(OC(c1ccc(F)cc1)c1ccc(F)cc1)C2 (configuration not stated) | 22.3% (inactive) and 38.4% (inactive)
CC(C)(C)c1o[nH]c(=O)c1CC(N)C(=O)O (configuration not stated) | -79.9% (active) and 9.91% (inactive)
Oc1ccc2c3c1OC1[C@@H](O)CC[C@@]4(O)[C@@H](C2)N(CC2CCC2)CC[C@]314 (some centres not stated) | 3.08% (inactive)
CC(C(=O)OC1CC2CCC(C1)N2C)c1ccc(Br)cc1 (configuration not stated) | -1.35% (inactive) and 1.24% (inactive)
CN1CC[C@@H]2CN3CCc4cccc(c43)[C@@H]2C1 | 3.72% (inactive)
CC(C)(C)OC(=O)c1ncn2c1[C@@H]1CCCN1C(=O)c1c(Br)cccc1-2 | 6.65% (inactive)
CN1C2CCC1CC(OC(c1ccccc1)c1ccc(Cl)cc1)C2 (configuration not stated) | -51.9% (inactive) and 41.6% (inactive)
CCN[C@@H](C)Cc1cccc(C(F)(F)F)c1 | 3.99% (inactive)
COc1cc([C@@H]2c3cc4c(cc3[C@H](OC(C)=O)[C@H]3COC(=O)[C@H]23)OCO4)cc(OC)c1OC | -81.6% (active)
Nc1ccc([As](=O)(O)O)cc1 | 2.94% (inactive)
COc1cc([C@@H]2c3cc4c(c(O)c3C[C@H]3COC(=O)[C@@H]32)OCO4)cc(OC)c1OC | -71.9% (active)
CC(=O)C1CCC2C3CCC4CC(C)(O)CCC4(C)C3CCC12C (configuration not stated) | 13.6% (inactive)
CCC(CO)NC(=O)C1C=C2c3cccc4c3c(cn4C)CC2N(C)C1 (configuration not stated) | 0.967% (inactive)
C=CCN1CC[C@]2(C)c3cc(O)ccc3CC1[C@@H]2C | 17.7% (inactive)
Fc1ccc(C(OCCN2CCN(CCCc3ccccc3)CC2)c2ccc(F)cc2)cc1 | -67.4% (inactive) and 5.82% (inactive)

SMILES | activity change, negative = inhibition
CO[C@H]1CCC(O[C@H]2CC([C@]3(C)CC[C@]4(C[C@H](O)[C@@H](C)[C@@H]([C@@H](C)/C=C(\C)C(=O)[C@H](C)C[C@H](C)C(=O)O)O4)O3)O[C@]3(O[C@@H](C4O[C@@](O)(CO)[C@H](C)C[C@@H]4C)C[C@@H]3C)[C@@H]2C)O[C@@H]1C (some centres not stated) | -83.8% (active)
COc1ccc2c(c1OC)CN1CCc3cc4c(cc3C1C2)OCO4 (configuration not stated) | 15.2% (inactive)
CC1=CC[C@@H]2[C@@H](C1)c1c(O)cc(CC#CCCCNS(C)(=O)=O)cc1OC2(C)C | 17.8% (inactive)
CC(C)=CCCC1(C)C=Cc2c(O)c3c(c(CC=C(C)C)c2O1)OC12C(=CC4CC1C(C)(C)OC2(CC=C(C)C(=O)O)C4=O)C3=O (configuration not stated) | -77.9% (active)
O=C(CS(=O)C(c1ccccc1)c1ccccc1)NO (configuration not stated) | 2.69% (inactive)
O=c1oc2ccccc2c(O)c1Cc1c(O)c2ccccc2oc1=O | -3.14% (inactive) and 12.5% (inactive)
Cc1[nH]c2ccc(Cl)cc2c1C1=CCNCC1 | 8.93% (inactive) and 11.2% (inactive)
CN1C(=O)CN=C(c2ccccc2)c2cc(Cl)ccc21 | -6.2% (inactive)
COc1cc2cc(c1Cl)N(C)C(=O)C[C@H](OC(=O)C(C)C)[C@]1(C)O[C@H]1[C@H](C)[C@@H]1C[C@@](O)(NC(=O)O1)[C@H](OC)/C=C/C=C(/C)C2 | -83.8% (active)
CC(C)(c1ccc(OCC2CO2)cc1)c1ccc(OCC2CO2)cc1 (configuration not stated) | 9.89% (inactive)
CC(N)Cn1ccc2cc(F)c(Cl)cc21 (configuration not stated) | 4.63% (inactive)
CC(C)(C)NCC(O)c1ccc(O)cc1Cl (configuration not stated) | -2.47% (inactive)
COC(=O)C=CC(=O)NC1CCC2(O)C3Cc4ccc(O)c5c4C2(CCN3CC2CC2)C1O5 (configuration not stated) | 12.8% (inactive)
Cc1c(C(=O)c2cccc3ccccc23)c2cccc3c2n1[C@@H](CN1CCOCC1)CO3 | 46.7% (inactive)
FC(F)(F)c1cccc(N2CCNCC2)c1 | -1.94% (inactive)
CCCCCCC(=O)O[C@H]1CC[C@H]2[C@@H]3CCC4=CC(=O)CC[C@]4(C)[C@H]3CC[C@]12C | -77% (active)
CC1(C)C(=O)N(c2ccc(C#N)c(C(F)(F)F)c2)C(=O)N1CCCCO | 4.23% (inactive)
CCN(CC)Cc1nccn1-c1ccc([N+](=O)[O-])cc1C(=O)c1ccccc1Cl | -2.08% (inactive)
N#CC(C#N)=Cc1ccc(O)c(O)c1 | 10.7% (inactive) and 7.11% (inactive)
Cc1ccccc1-n1c(CF)nc2ccc(N)cc2c1=O | 11.5% (inactive)
CCCN1CCCC2Cc3[nH]ncc3CC21 (configuration not stated) | 1.31% (inactive)
